Unmarked numbers belong to inactive results. The source made the active and inactive calls. Calls come from the whole dose curve.
experiment: G protein-coupled receptor (GPCR) small molecule agonists, calcium flux assay: HEK293 wild type cell line counter screen (AID 1920065); settings: HEK293 WT calcium flux, fluorescence, agonist mode; series mostly up to 57.6 µM; activation: at the top concentration
Excerpt: U.S. Tox21 Program National Center for Advancing Translational Sciences [NCATS] Division of Preclinical Innovation [DPI] U.S. Environmental Protection Agency [EPA] National Institutes of Environmental Health Sciences [NIEHS] National Toxicology Program [NTP] U.S. Food and Drug Administration [FDA] Assay overview: The increased intracellular calcium release that occurred upon G protein-coupled receptor (GPCR) activation led to the frequent use of calcium flux assays to detect GPCR activation. For the purpose of studying and screening compounds that may activate GPCR, receptor-overexpressing models were typically generated using Hek293 wild-type (WT) cells. In order to eliminate the compounds that may have induced calcium release for non-specific activation, a counter-assay utilizing calcium flux on Hek293 WT cells was performed. The data were formulated in order to serve as a control for any calcium flux detection utilizing Hek293 cells with either GPCR overexpression or gene modification. The procurement of Hek293 WT cells from ATCC. Fluorescence intensity can be utilized to determine the activation of the compound in a calcium flux assay. As a counter control, this cell line was utilized to screen the Tox21 10K compound library.
Assay Protocol Summary: Hek293 cells were dispensed at 1500cells/4uL/well in 1536-well black wall/clear bottom plates using a multidrop dispenser. After the assay plates were incubated at a 37 C/5% CO2 incubator for 18 hours, 4 uL of Calcium Dye Solution was added to each well. The plates were incubated at 37 C for 1 hour. For agonist mode, 23 nL of compounds dissolved in DMSO, positive control (ATP) or DMSO only was transferred to the assay plate by a pin tool station. The fluorescence intensity in the plates was measured using FDSS 7000EX kinetic plate reader with a filter set of Ex/Em=480/540 for 3 min at 1 sec intervals. Each test compound was measured at 15 concentrations and in triplicates.
% is set by controls: 0 for no effect and ±100 for the full control effect; potency is the fitted concentration of half-maximal effect.

In order of falling “activation” value:
1. Clc1ccc(CSC(Cn2ccnc2)c2ccc(Cl)cc2Cl)cc1 (stereo not given)  2.2% [at 26.5 µM]
2. C=C(C)[C@H]1CN[C@H](C(=O)O)[C@H]1CC(=O)O  1.56% [at 26.5 µM]
3. CC[C@H](C)[C@H]1O[C@]2(C=C[C@@H]1C)C[C@@H]1C[C@@H](C/C=C(\C)[C@@H](O[C@H]3C[C@H](OC)[C@@H](O[C@H]4C[C@H](OC)[C@@H](O)[C@H](C)O4)[C@H](C)O3)[C@@H](C)/C=C/C=C3\CO[C@@H]4[C@H](O)C(C)=C[C@@H](C(=O)O1)[C@]34O)O2  0.982% [at 26.5 µM]
4. CCC(=O)C(CCN(C)C)(c1ccccc1)c1ccccc1  0.493% [at 26.5 µM]
5. Clc1cc(Cl)c(-c2cc(Cl)c(Cl)cc2Cl)cc1Cl  0.452% [at 26.5 µM]
6. CCC1(C2=NCCN2)Cc2ccccc2O1 (stereo not given)  0.152% [at 26.5 µM]
7. O=c1c(C2CC(c3ccc(-c4ccc(Br)cc4)cc3)Cc3ccccc32)c(O)sc2ccccc12 (stereo not given)  0.0488% [at 26.5 µM]
8. CCCN(CCC)C(=O)Cc1c(-c2ccc(Cl)cc2)nc2ccc(Cl)cn12  -0.276% [at 26.5 µM]

In order of rising “activation” value:
1. CCOP(=S)(OCC)Oc1ccc(S(C)=O)cc1 (stereo not given)  -3.07%
2. O=[N+]([O-])c1c(Cl)c(Cl)cc(Cl)c1Cl  -1.54%
3. CC(C)N1C(=O)N(c2ccccc2)CSC1=NC(C)(C)C  -1.36%
4. CNP(=O)(OC)Oc1ccc(C(C)(C)C)cc1Cl (stereo not given)  -1.05%
5. CN(C)CCc1c[nH]c2ccccc12  -0.77%
6. CCOP(=S)(OCC)Oc1cc(C)nc(N(CC)CC)n1  -0.725%
7. CCOC(=O)COc1ccc(Cl)cc1Cl  -0.645%
8. O=C1NC(=O)C(=O)C(=O)N1  -0.533%
9. ClC1=C(Cl)[C@]2(Cl)[C@@H]3[C@H]4C[C@H]([C@@H]5O[C@H]45)[C@@H]3[C@@]1(Cl)C2(Cl)Cl  -0.51%
10. CCCCCCCCCCCCN(C)C  -0.332%
11. O=[N+]([O-])c1ccc(Cl)c(Cl)c1Cl  -0.226%
12. O=c1[nH]c2ccccc2o1  -0.215%
13. CCCCN(CCCC)C(=S)[S-].CCCCN(CCCC)C(=S)[S-].[Zn+2]  -0.0694%
14. COC(=O)c1ccccc1S(=O)(=O)NC(=O)Nc1nc(C)nc(OC)n1  -0.0089%
15. c1csc(-c2ccc(-c3cccs3)s2)c1  0.0472%
16. CCN(CC)CCc1c[nH]c2ccccc12  0.0724%
17. CCOP(=S)(S)OCC  0.256%
18. C[C@H]1[C@H](c2ccc(Cl)cc2)SC(=O)N1C(=O)NC1CCCCC1  0.362%
19. O=Cc1ccc2c(c1)OCO2  0.524%
20. N=C(N)[Se]  0.571%
21. O=[N+]([O-])c1cccc2cccnc12  0.658%
22. CC(C)(Cl)[N+](=O)[O-]  0.748%
23. CCOP(=O)(OCC)Oc1cc(C)nc(C(C)C)n1  0.801%
24. CCOP(=S)(OCC)OC(Cl)C(Cl)(Cl)Cl (stereo not given)  1.31%
25. CC1(C)CC/C(=C/c2ccc(Cl)cc2)C1(O)Cn1cncn1 (stereo not given)  1.48%
26. CC1(C)CN=C(NN=C(/C=C/c2ccc(C(F)(F)F)cc2)/C=C/c2ccc(C(F)(F)F)cc2)NC1  1.71%
27. O=C1C(=O)c2cccc3cccc1c23  2.86%

In the case of `CN(C)S(=O)(=O)N(SC(F)(Cl)Cl)c1ccccc1`, the Potency is reported as 38.9 µM (active).
In the case of `ClC1=C(Cl)[C@]2(Cl)[C@H]3[C@H]([C@@H]4C=C[C@H]3C4)[C@@]1(Cl)C2(Cl)Cl`, the Potency is reported as “inactive”.
For `O=C1Nc2ccc(Cl)cc2C(c2ccccc2)=NC1O` (stereo not given), the Potency was “inactive”.
With `ClC1=C(Cl)C2(Cl)C(CBr)CC1(Cl)C2(Cl)Cl` (stereo not given) the Potency was “inactive”.

`[Cl][Sn]([c]1ccccc1)([c]1ccccc1)[c]1ccccc1` showed an activation of 4.28% [at 11.8 µM].

Reference: PubChem BioAssay (Tox21)
